For 53 compounds, INHIBITION results are on record in ChEMBL document CHEMBL4513216, “Probing the Open Global Health Chemical Diversity Library for Multistage-Active Starting Points for Next-Generation Antimalarials” (ACS Infect Dis, 2020).

In all, about 69,000 compounds went through this assay and about 8,600 (12%) showed an effect of 50% or more. The full list was thinned out, with strong results kept by preference.

This experiment deals with Plasmodium berghei. Put plainly: Screen against P. berghei liver stage (PbLuc), transformed with Luciferase, at 10uM. It is filed as functional, HepG2. The note with it: tested at 10 uM.
`Cc1cc(C)n(CCNc2ncnc3c2NC(=O)CN3)n1`: the INHIBITION worked out at 44.1%. For the compound `O=C(c1ccc(Cl)cc1F)N1CCC(Cn2cc(CO)nn2)CC1`, the INHIBITION amounted to 6.67%. Under `CC(C)CNc1cc(-c2c[nH]nc2C2CCN(C(=O)C3CC3)C2)ccn1` (stereo not drawn) stands 86%; under `Cn1nc(CN2CCCC2)c2c1CN(CC1CC1)CC2`, 11.6%.

Take `Cc1cc(N2CCC(c3n[nH]c4nccnc34)CC2)ncn1`: the INHIBITION stood at 58.1%.

Consider `O=C(CC1CCC2(CC1)CCN(Cc1ccncc1)CC2)N1CCCC1`, for which the INHIBITION turned out to be -15.2%. As for `Fc1cnc(N2CC3(CCN(CC4CC4)C3)C2)nc1`, the figure is -81.2%; as for `Fc1ccc(C2(CNCCc3cccs3)CCOC2)cc1` (stereo not drawn), 63.1%; as for `O=C1CCC(C(=O)Nc2ccc(=O)n(Cc3ccc(Cl)c(Cl)c3)c2)N1` (stereo not drawn), -20.5%. As for `Cc1cc(C(=O)N2CCCC(n3cccn3)C2)c(C)n1C1CC1` (stereo not drawn), the INHIBITION is 5.7%. With `Cc1cc(C)cc(-c2ccc(CC3(C(=O)O)CCOCC3)cc2)c1`, the INHIBITION is 61.4%. As for `CC(C)(C)C(=O)NCc1cnn2ccccc12`, the figure is 15.7%; as for `COCCN1CCC2(CCC1=O)CN(C1CCOCC1)CCN2C` (stereo not drawn), 17.8%. For `COC(=O)c1ccc(S(=O)(=O)N2CCC(Oc3cccnn3)CC2)cc1`, the INHIBITION was determined as 26.6%. On to `Cc1ccc(CN2CCC3(CC2)NC(=O)CC3c2ccncc2)cc1C` (stereo not drawn), for which the INHIBITION is 16.6%. Regarding `CN(Cc1cccnc1)C[C@@H]1OC[C@H]2CN(Cc3ccco3)CC[C@H]21`, the INHIBITION came to 8.03%. Under `CNc1ncccc1CN1CCN(C(C)=O)CC(C(N)=O)C1` (stereo not drawn) stands -61.5%; under `CC(C)NC(=O)c1cc(Br)c2c(c1)OCCO2`, -48.4%. Under `O=C(c1cnc(Nc2ccccc2)nc1)N1CCS(=O)(=O)CC1` stands 27.4%; under `Cc1c(C(C)NC2CCN(C(C)C)CC2)cnn1-c1ccc(F)cc1F` (stereo not drawn), 46.9%; under `COCCN(C)Cc1nc(-c2cccc(F)c2F)oc1C`, 51.9%. Take `Cc1ccc(CNC(=O)NCc2nccn2C)c(OC(C)(C)C)c1`: the INHIBITION is listed as 43.5%. Regarding `COc1cccc2c1OCC(NC(=O)NCc1cccs1)C2` (stereo not drawn), the INHIBITION is recorded as 20.5%. With `CCN(CC)C(=O)c1cnc(Sc2nccn2C)c(Cl)c1`, the INHIBITION amounted to 48%. Under `CN(Cc1ccc(F)cc1)CC1(O)CCN(C(=O)c2ccncc2)C1` (stereo not drawn) stands 27.8%. Under `CCc1nnc(NC(=O)Cc2c(C)nc(C)[nH]c2=O)s1` stands 13.75%.

For the compound `Cc1nc(CN2CCC(NS(C)(=O)=O)CC2)co1`, the INHIBITION is recorded as 34%.

In the case of `CCn1cc(CN2CCC(c3nnc(CN(C)C)n3CC)CC2)cn1`, the INHIBITION stood at 15.1%.

`CCCn1cc(S(=O)(=O)N[C@H]2CN(C(C)=O)C[C@@H]2C2CC2)cn1`: the INHIBITION was 24.2%. As for `Cc1cc(NC(=O)C2CN(Cc3ccccc3)CCO2)ccn1` (stereo not drawn), the figure is 96.2%; as for `NC(=O)C1CCCN(Cc2ccc(C(=O)Nc3cnns3)cc2)C1` (stereo not drawn), 40.15%.

For the compound `CCc1ncncc1C(=O)N1CCN(Cc2ccsc2)CC1`, the INHIBITION is 31.9%. `CC(=O)N1CCN([C@@H]2CN(C(=O)c3ccccc3)C[C@H]2O)CC1`: the INHIBITION was 11.8%. Under `Cc1ncsc1CN1CCn2c(COCC3CC3)cnc2C1C` (stereo not drawn) stands 18.5%; under `CN(C)S(=O)(=O)N1CCCC(c2nccn2Cc2cccnc2)C1` (stereo not drawn), 11.9%. Under `Cc1ccc([C@@H]2CN(S(=O)(=O)Cc3ccccc3)C[C@H]2N(C)C)cc1` stands 55.2%; under `CCC(CC)(CNC(=O)OC(C)(C)C)NC(=O)C1CCCO1` (stereo not drawn), 56.6%. As for `CCc1ccc(C2COCCN2C(=O)Nc2cccc(C(C)=O)c2)o1` (stereo not drawn), the figure is -2.9%; as for `Cc1nnsc1C(=O)NCc1nn(C2CCCC2)c2c1CCCC2`, 49.4%; as for `CC(C)c1nccn1C(C)C(=O)N1CCN(c2cnccn2)CC1` (stereo not drawn), -6.28%.

Consider `CSc1ccc(CN2CCC(CCC(=O)Nc3ccccc3)CC2)cc1`, for which the INHIBITION is given as 64.5%. Under `CCNC(=O)[C@@H]1C[C@H](NC(=O)Cc2ccsc2)CN1Cc1ccc(C)o1` stands 24.6%. For `c1ccc(-c2cc(CNCCN3CCOCC3)c3nnnn3c2)cc1`, the INHIBITION worked out at 5.11%.

For `Cc1c(C(=O)N2CCS(=O)(=O)CC2)nnn1-c1ccc2ncccc2c1`, the INHIBITION is 46.6%.

Take `Fc1ccc(OC2CCN(Cc3nnc(-c4ccco4)o3)CC2)cc1`: the INHIBITION was -53.1%. As for `CCc1nnc(CN2CCC(c3nc4cc(Cl)ccc4o3)CC2)o1`, the figure is 33.8%; as for `Cc1ccc(C(=O)N2CCCC(c3[nH]ncc3S(C)(=O)=O)C2)s1` (stereo not drawn), 33.7%; as for `O=C(NC1CC1)C1(Cc2ccccc2-c2ccncc2)CCOCC1`, 76.1%.

Take `COc1cc(C(=O)N2CCCC2c2noc(C(C)C)n2)on1` (stereo not drawn): the INHIBITION is reported as -2.143%. Under `CC(O)(CNc1ccc(Cl)c(C#N)n1)c1ccsc1` (stereo not drawn) stands -20.3%; under `Cc1cnn(CC(C)NCc2csc(-c3ncccn3)n2)c1` (stereo not drawn), -3.2%.

In the case of `Cn1cnnc1C1CCCN(C(=O)COc2ccccc2Cl)C1` (stereo not drawn), the INHIBITION was -37.7%. Under `COc1ccc(OCc2cc(C(=O)N3CCCCO3)n[nH]2)c(Cl)c1` stands -9.42%.
